Experimental data reported in PubChem BioAssay (Tox21).
Results filed as inconclusive are left out. The source made the active and inactive calls. Unless noted, calls follow the shape of the dose curve; as a rule, active = well fitted curve in the direction sought with a large enough effect in the repeat runs; inconclusive = weak or mixed curves; inactive = no such curve, though single readings can be large; an effect the other way counts as inactive or inconclusive.

Legend:
[1] = qHTS assay to identify small molecule agonists of the vitamin D receptor (VDR) signaling pathway - cell viability counter screen (AID 743224); also: series mostly up to about 63 µM; % is scaled to controls: 0 for no effect and ±100 for the full control effect; nearly all actives have a fitted effect of over 50% in size
In short: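 Counter screen for cytotoxicity: VDR-bla cells at 2,000 cells/well, 16 h compound exposure, then CellTiter-Glo luminescence after the beta-lactamase measurement.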

[2] = qHTS assay to identify small molecule antagonists of the vitamin D receptor (VDR) signaling pathway - cell viability counter screen (AID 743225); also: % is scaled to controls: 0 for no effect and ±100 for the full control effect; nearly all actives have a fitted effect of over 50% in size
In short: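 VDR-bla HEK 293T cells, 4 h pre-incubation at 37C, then compound plus 1-alpha,25-dihydroxyvitamin D3 (3 nM final) for 16 h. After the beta-lactamase FRET read, CellTiter-Glo was added to the same wells; luminescence after 30 min at room temperature.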

[3] = qHTS assay to identify small molecule agonists of the NFkB signaling pathway (AID 1159509; active = well fitted curve in the direction sought with a large enough effect in the signal ratio in the repeat runs, not every such curve was filed as active; the % refers to the signal ratio; also: series mostly up to about 61 µM; % is scaled to controls: 0 for no effect and ±100 for the full control effect)
In short: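 Agonist activity was read as beta-lactamase-driven FRET change (460 and 530 nm emission, 405 nm excitation) following 1.5 hr substrate loading at room temperature. Beforehand, ME-180 NFkB-bla reporter cells were treated with compounds for 5 hr at 37 C.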

[4] = qHTS assay to identify small molecule agonists of the NFkB signaling pathway - cell viability counter screen (AID 1159515; calls by dose curve; also: series mostly up to about 61 µM; % is scaled to controls: 0 for no effect and ±100 for the full control effect; nearly all actives have a fitted effect of over 55% in size)
In short: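 Counter screen run alongside the NFkB-bla agonist assay: ME-180 reporter cells exposed to compounds for 5 hr, then lysed with CellTiter-Glo in the same wells. Luminescence, read after 30 min, reflects viable cells.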

[5] = qHTS assay to identify small molecule agonists of the endoplasmic reticulum stress response signaling pathway (AID 1159516; active = well fitted activation curve with a large enough effect in the signal ratio in the repeat runs, not every such curve was filed as active; the % refers to the signal ratio; also: % is scaled to controls: 0 for no effect and ±100 for the full control effect)
In short: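 For this screen, HeLa cells stably carrying beta-lactamase under the ER stress response element received test compounds, positive controls or DMSO for 5 hr at 37 C; B/G FRET substrate was then added and dual-wavelength emission recorded.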

[6] = qHTS assay to identify small molecule agonists of the endoplasmic reticulum stress response signaling pathway - cell viability counter screen (AID 1159517; calls by dose curve; also: series mostly up to about 61 µM; % is scaled to controls: 0 for no effect and ±100 for the full control effect; nearly all actives have a fitted effect of over 50% in size)
In short: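 In parallel with the ESRE reporter read, cytotoxicity was scored by CellTiter-Glo luminescence (30 min, room temperature) on HeLa ESRE-bla cells dosed for 5 hr.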

[7] = qHTS assay to identify small molecule antagonists of the retinoid-related orphan receptor gamma (ROR-gamma) signaling pathway - cell viability counter screen (AID 1159520); also: % is scaled to controls: 0 for no effect and ±100 for the full control effect; nearly all actives have a fitted effect of over 50% in size
In short: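 Tet-on ROR gamma CHO cells were given compounds for 2 hr, then doxycycline hyclate at 1 uM final, and incubated 16 hr at 37 C. Viability was measured as ATP content by CellTiter-Glo luminescence.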

[8] = qHTS assay to identify small molecule agonists of the AP-1 signaling pathway - cell viability counter screen (AID 1159525; calls by dose curve; also: nearly all actives have a fitted effect of over 55% in size)
In short: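 Same-well cytotoxicity counter screen of the Tox21 10K library in ME-180 cells. The readout is ATP-dependent luminescence after 5 h compound treatment. Data are normalised to DMSO and tetra n-octyl ammonium bromide controls.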

[9] = qHTS assay to identify small molecule agonists of the AP-1 signaling pathway (AID 1159526; calls by dose curve; also: % is scaled to controls: 0 for no effect and ±100 for the full control effect)
[10] = qHTS assay to identify small molecule agonists of the RXR signaling pathway - cell viability counter screen (AID 1159529)
In short: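 RXR-alpha-UAS-bla HEK 293T cells in medium with 2% charcoal-stripped FBS were preincubated 5 hr, then exposed to compounds for 16 hr at 37 C. Viability was read as CellTiter-Glo luminescence after 30 min at room temperature.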

[11] = qHTS assay to identify small molecule antagonists of the retinoid acid receptor (RAR) signaling pathway - cell viability counter screen (AID 1159551); also: % is scaled to controls: 0 for no effect and ±100 for the full control effect; nearly all actives have a fitted effect of over 35% in size
In short: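 Measured by luminescent ATP detection, viability reflects C3RL4 cells treated 6 h at 37 C with test chemicals in the presence of 1 uM (final) retinol.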

[12] = qHTS assay to identify small molecule antagonists of the retinoic acid receptor (RAR) signaling pathway (AID 1159552)
In short: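 RARE-luc C3RL4 cells; cpds + 1 uM (final) retinol, 6 hr, 37 C/5% CO2; luciferase reagent, 30 min RT, luminescence readout. Inhibitors of retinol-driven signal scored.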

[13] = qHTS assay to identify small molecule agonists of the retinoic acid receptor (RAR) signaling pathway (AID 1159553); also: % is scaled to controls: 0 for no effect and ±100 for the full control effect
In short: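 6 hr compound exposure (DMSO vehicle) of overnight-plated C3RL4 RARE-luc cells at 37 C; luminescence quantified after 30 min RT with luciferase reagent.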

[14] = target: Nuclear receptor ROR-gamma (Homo sapiens) (UniProt P51449); assay: qHTS assay to identify small molecule antagonists of the retinoid-related orphan receptor gamma (ROR-gamma) signaling pathway (AID 1159521)
In short: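 Tet-on RORγ CHO cells carrying a ROR response element–luciferase reporter were pretreated with compounds for 2 h, then induced with 1 uM (final) doxycycline hyclate for 16 h at 37 C. Antagonism was read as decreased ONE-Glo luminescence.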

[15] = target: Retinoic acid receptor RXR-alpha (Homo sapiens) (UniProt P19793); assay: qHTS assay to identify small molecule agonists of the RXR signaling pathway (AID 1159527; calls by dose curve; also: % is scaled to controls: 0 for no effect and ±100 for the full control effect; nearly all actives have a fitted effect of over 35% in size)
In short: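 GeneBLAzer RXR-alpha-UAS-bla HEK 293T cells in medium with 2% charcoal-stripped FBS, pre-incubated 5 hr at 37 C, then exposed to compounds 16 hr. Beta-lactamase reporter read by FRET substrate, 2 hr room temperature, 460/530 nm emission.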

Sequence of Retinoic acid receptor RXR-alpha (Homo sapiens) (P19793 whole entry, looked up): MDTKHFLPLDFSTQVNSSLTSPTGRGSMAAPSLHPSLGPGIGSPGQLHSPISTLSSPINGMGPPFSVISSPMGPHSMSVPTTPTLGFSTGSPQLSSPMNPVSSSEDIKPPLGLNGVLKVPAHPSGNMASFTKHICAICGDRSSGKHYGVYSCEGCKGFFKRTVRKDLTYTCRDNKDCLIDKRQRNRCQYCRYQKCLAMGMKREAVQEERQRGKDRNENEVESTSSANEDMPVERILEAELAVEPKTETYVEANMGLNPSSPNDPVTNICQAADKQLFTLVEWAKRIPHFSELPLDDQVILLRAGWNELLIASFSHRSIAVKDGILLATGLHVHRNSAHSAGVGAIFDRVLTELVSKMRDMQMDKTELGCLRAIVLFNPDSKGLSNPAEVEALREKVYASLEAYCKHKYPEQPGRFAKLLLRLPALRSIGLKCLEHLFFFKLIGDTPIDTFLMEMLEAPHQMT

Oc1ccc(Oc2ccccc2)cc1
inactive: outcome [1] | outcome [2] | outcome [3] | outcome [4] | outcome [5] | outcome [6] | Potency [7] | outcome [8] | Potency [9] | Potency [10] | outcome [11] | outcome [12] | Potency [13]

O=C(O)c1ccc2c(c1)nc(C(=O)NC1CCN(C3CC3)CC1)n2Cc1cc(-c2ccc(Cl)s2)on1
inactive: outcome [1] | outcome [2] | outcome [3] | outcome [4] | outcome [5] | outcome [6] | activity, negative = cytotoxicity [7] -12.3% [at 19 µM] | activity change, negative = inhibition [14] -14.3% [at 19 µM] | viability change, negative = cytotoxic [8] 0.765% [at 15.8 µM] | activation [9] -0.694% [at 15.8 µM] | activity change, negative = cytotoxicity [11] 0.727% [at 19 µM]

Cc1cc(C)c(C)c(O)c1
inactive: outcome [1] | outcome [2] | outcome [3] | outcome [4] | outcome [5] | outcome [6] | Potency [7] | Potency [14] | outcome [8] | outcome [15] | Potency [10] | outcome [11] | outcome [12] | Potency [13]

CC(C)CC(C)(C)C
inactive: outcome [2] | outcome [3] | outcome [4] | outcome [5] | outcome [6] | Potency [7] | Potency [14] | outcome [8] | Potency [9] | outcome [11] | outcome [12] | Potency [13]

CS(C)=O
inactive: outcome [2] | outcome [3] | outcome [4] | outcome [5] | outcome [6] | Potency [7] | Potency [14] | outcome [8] | Potency [9] | outcome [11] | outcome [12] | Potency [13]

CCCCCCCCCCCCCCCCC(=O)O
inactive: outcome [1] | outcome [2] | outcome [3] | outcome [4] | outcome [5] | outcome [6] | Potency [7] | Potency [14] | outcome [8] | outcome [15] | Potency [10] | outcome [11] | outcome [12] | Potency [13]

CC1=CC(=C(c2ccc(N)cc2)c2ccc(N)cc2)C=CC1=N
inactive: activity change, negative = cytotoxicity [1] -18.2% [at 5.95 µM] | activation [3] 0.0131% [at 6.95 µM] | activity, negative = cytotoxic [4] 11% [at 6.95 µM] | activation [5] -5.36% [at 6.95 µM] | activity change, negative = cytotoxicity [6] -9.14% [at 6.95 µM] | activity, negative = cytotoxicity [7] -12.6% [at 8.39 µM] | activity change, negative = inhibition [14] -15.2% [at 8.39 µM] | viability change, negative = cytotoxic [8] 23.5% [at 6.97 µM] | activation [9] -9.58% [at 6.97 µM] | activity, negative = inhibition [12] -2.67% [at 8.39 µM] | activation [13] -1.68% [at 8.36 µM]

Cc1nc(C)c(C)nc1C
inactive: outcome [1] | outcome [2] | outcome [3] | outcome [4] | outcome [5] | outcome [6] | Potency [7] | Potency [14] | outcome [8] | Potency [9] | outcome [11]

SCCOCCOCCS
inactive: outcome [1] | outcome [2] | outcome [3] | outcome [4] | outcome [5] | outcome [6] | Potency [7] | Potency [14] | outcome [8] | Potency [9] | outcome [11]

Cc1ccc(Cl)c(OCC(O)CNC(C)(C)C)c1 (configuration not stated)
inactive: outcome [2] | outcome [3] | outcome [4] | outcome [5] | outcome [6] | Potency [7] | Potency [14] | outcome [8] | outcome [15] | Potency [10] | outcome [11] | outcome [12] | Potency [13]
